The source of these data is the supplement of paper PMC7866885, “A novel bicyclic 2,4-diaminopyrimidine inhibitor of Streptococcus suis dihydrofolate reductase” (PeerJ, 2021).

The structures appear in SMILES notation. ± gives the standard deviation.

For this assay, the system named is Streptococcus suis P1/7. The assay is described as follows: percent growth relative to DMSO control; higher = less growth inhibition. The following applies: 10 µM; incubation time 18 h. As for the experimental part: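 CLSI broth microdilution: 5x10^4 CFU of Streptococcus suis (strain P1/7 or HE06) incubated with 10 µM Pathogen Box compound in cation-adjusted Mueller Hinton broth, 37 °C, 5% CO2, 18 h. Growth read as OD600 and expressed as percent of the DMSO-treated control (100%); mean ± SD of three independent experiments.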
Consider `COc1cc(C2=NCCN2)ccc1-c1cn(-c2cccc(C3=NCCN3)c2)nn1`, for which the percent growth is 73 ± 4.1%.

As to `Cc1cccc(-c2nc(Nc3ccncn3)c3sccc3n2)n1`, the percent growth stood at 0.888 ± 0.29%.

For `CS(=O)(=O)Cc1nc2ccccc2oc1=O`, the percent growth came out at 88.2 ± 53%.

Turning to `N#Cc1ccc(-c2cnc(N)c(-c3ccc(C(N)=O)cc3)n2)cc1`, the percent growth came to 73.1 ± 4.3%.

As to `CC(C(=O)Nc1ccc2oc(-c3ccncc3)nc2c1)c1ccccc1` (stereo not given), the percent growth came to 95.8 ± 45%.

With `O[C@@H](c1cc(C(F)(F)F)nc2c(C(F)(F)F)cccc12)[C@H]1CCCCN1`, the percent growth came out at 97.7 ± 18%.

As for `CCC(Sc1nc2ccccc2o1)C(=O)Nc1nccs1` (stereo not given), the percent growth was 9.43 ± 16%.

As for `c1csc(-c2cnc3sc(NCC4CCOCC4)nn23)c1`, the percent growth stood at 91.2 ± 16%.

Turning to `CCNC(=O)C(C)Nc1nc(-c2cccnc2)nc2sc(C)c(C)c12` (stereo not given), the percent growth was determined as 64.5 ± 34%.

Take `COc1ccc(CCN2CCC(NCc3cccc(N(C)C)c3)CC2)cc1`: the percent growth was 67.3 ± 22%.

Consider `CC(=O)NCC1CN(c2ccc(-c3ccc(CO)cc3)c(F)c2)C(=O)O1` (stereo not given), for which the percent growth stood at 0.214 ± 0.37%.

In the case of `C[C@H](C(N)=O)N1CCCC[C@H]1c1ccc(OCc2cccc(F)c2)cc1`, the percent growth was determined as 63.4 ± 26%.

With `Cc1ncc(-c2ccnc(Nc3ccc(S(C)(=O)=O)cc3)n2)n1C(C)C`, the percent growth was 150 ± 100%.

On to `NC(=O)c1cc(Br)ccc1OCCOc1ccccc1`, for which the percent growth is 73.4 ± 29%.

Take `CC(C)=CCC/C(C)=C\CNCCNC1C2CC3CC(C2)CC1C3` (stereo not given): the percent growth was -0.0282 ± 0.049%.

In the case of `O=C(NC1CC1)c1ccc(N2CCOc3ccc(Cl)cc32)s1`, the percent growth amounted to 85.5 ± 14%.

Take `COc1cccn2c(C(=O)N3CCCCC3)c(C(F)(F)F)nc12`: the percent growth turned out to be 87 ± 21%.

Turning to `CNC(=O)C1Cc2ccccc2N1C(=O)Cc1ccc(F)cc1` (stereo not given), the percent growth is 94.5 ± 32%.

With `CC1CCCCN1C(=O)NCCc1coc(-c2ccc(F)cc2)n1` (stereo not given), the percent growth was 120 ± 87%.

As for `COc1ccc(C2=NN(C3CCCCCC3)C(=O)C2(C)C)cc1OCCCCOc1ccc(-c2nn[nH]n2)cc1`, the percent growth was found to be 16.3 ± 27%.

For `N#Cc1nc(-c2ccccc2F)oc1NCCc1ccccc1`, the percent growth came out at 98.7 ± 25%.

On to `CS(=O)(=O)N1CCC(CCn2nc(Cc3cccc4ccccc34)c3c(N)ncnc32)CC1`, for which the percent growth amounted to 100 ± 38%.

In the case of `O=C(NCCN1CCCC1)c1cc(NCCN2CCOCC2)nc2ccc(Cl)cc12`, the percent growth worked out at 83.1 ± 11%.

As for `COc1cccc(-c2nc3c(N4CCCC4)cccc3n2CC2CCCN2)n1` (stereo not given), the percent growth turned out to be 58.2 ± 19%.

Take `Cc1ccc2[nH]c(C3CCCNC3)c(-c3ccncc3)c2c1` (stereo not given): the percent growth was found to be 89.8 ± 7.2%.

Take `COc1ccc(CN2CCOc3ccc(C(C)(O)CN(C)C)cc3C2)cc1C` (stereo not given): the percent growth amounted to 101 ± 27%.

On to `O=C(NCc1ccco1)N1CCN(Cc2ccc(Cl)s2)CC1`, for which the percent growth was 91.1 ± 21%.

For `COc1ccc(S(=O)(=O)Nc2ccc(CN3CCN(C(=O)c4cccc(C#N)c4)CC3)cc2)cc1`, the percent growth was 118 ± 47%.

With `CN(C)CCNC(=O)N1CCCN(c2ncnc3cc(-c4ccccc4)sc23)CC1`, the percent growth is 72.1 ± 3.5%.

In the case of `N=C(N)c1ccc(-c2cc(-c3ccccc3)on2)cc1`, the percent growth stood at 106 ± 55%.

For `CC1=Nc2ccc(Cl)cc2C(O)(c2ccc(C)cc2)N1CCN1CCCCC1` (stereo not given), the percent growth stood at 91 ± 28%.

For the molecule `CC(C)(C)CN1C(=O)C(c2ccccc2)(c2ccccc2)N=C1N`, the percent growth turned out to be 49.6 ± 44%.

For `COc1ccc(Oc2ccc([C@@H](C)N(C)c3ncc4c(N)nc(N)nc4n3)cc2)cc1`, the percent growth was 83.9 ± 75%.

Consider `Cc1cccnc1NC(=O)c1cccc(OCc2c(C)noc2C)c1`, for which the percent growth was found to be 96.3 ± 39%.

On to `Cc1cc(C)nc(-n2nc(C)cc2Nc2ccccc2)n1`, for which the percent growth turned out to be 0.0724 ± 0.12%.

Regarding `CC1(C)Cc2c(c(N3CCOCC3)nc3snc(Br)c23)CO1`, the percent growth was 82.2 ± 20%.

Consider `COc1ccc(OC(C)C(=O)Nc2ccc(Cl)cc2C)cc1` (stereo not given), for which the percent growth worked out at 82.7 ± 6.3%.

`CN1CCN(c2nccc3[nH]c(-c4cccc(F)c4)cc23)CC1`: the percent growth worked out at 96 ± 26%.

Take `OCCc1ccc(Nc2nccc(-c3nnc4ccccn34)n2)cc1`: the percent growth was 88.5 ± 13%.

As for `Cc1cc(C(=O)Nc2ccc(-c3ccccc3)cc2)no1`, the percent growth stood at 118 ± 42%.
